Source: PubChem BioAssay AID2685 (National Center for Advancing Translational Sciences (NCATS), 2010)
Among all 320,000 compounds or so, about 2,100 (0.66%) were called active. Roughly 53% stayed inconclusive and do not appear here. Calls come from the whole dose curve; as a rule, active = well fitted inhibition curve with a large enough effect in the signal ratio, with a control signal flat (not every such curve was filed as active); inconclusive = small, poorly fitted or top-dose-only effect, or effect the other way, or a change in a side signal; inactive = flat fitted curve, though single readings scatter; the % refers to the signal ratio. What follows is part of a selection rich in actives, with near analogues and random picks from the rest.

Assay: qHTS Assay for Lipid Storage Modulators in Drosophila S3 Cells;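 for cell number change: cells counted by Cell Tracker Red CMTPX staining in the red channel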
Conditions: BODIPY lipid droplet fluorescence, 18-24 h, cells fed with added oleic acid; cell number change: measured here: cell count max response; series mostly up to 46.1 µM
Procedure, shortened: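 Drosophila S3 cells got compounds at several concentrations plus oleic acid (400 uM solution). Laser-scanning cytometry with 488 nm excitation read lipid droplets at 500-530 nm and cells at 575-640 nm. Percent activity was relative to 20 uM Triacsin C.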
Potency is the fitted concentration of half-maximal effect.

Row | SMILES | Potency | cell number change
1 | COc1ccc(CN(C)S(=O)(=O)c2nnc(NC(=O)c3cccc(F)c3)s2)cc1 | inactive | 
2 | COc1cccc(NS(=O)(=O)c2ccc3c(c2)CCN3C(C)=O)c1 | 1.64 µM (active) | -8.33%
3 | O=C(CCN1C(=O)[C@@H]2Cc3ccccc3CN2C1=O)N[C@H](C(=O)O)c1ccccc1 | inactive | 8.94%
4 | O=C(NCc1ccccc1F)c1ccc(S(=O)(=O)N2CCCCCC2)cc1 | 18.4 µM (active) | 11.4%
5 | O=C(Nc1ccc(C(=O)Oc2ccccc2)c(O)c1)c1ccccc1 | inactive | -6.44%
6 | CC(=O)CSc1cc(-c2ccccc2)nc2ncnn12 | inactive | -21.4%
7 | Clc1ccc(C2=Nn3c(nnc3-c3cccnc3)SC2)s1 | inactive | -22.1%
8 | COc1ccc(-c2ccc(CCC(=O)O)n2-c2ccccc2O)cc1 | inactive | 6.08%
9 | CCCCC(Sc1nc(N)c(NC(=O)c2ccco2)c(=O)[nH]1)C(=O)O (centres undefined) | inactive | -24.3%
10 | CCOC(=O)C(NC(=O)Nc1ccc(O)cc1)(c1ccccc1)C(F)(F)F (centres undefined) | inactive | 14.8%
11 | COc1ccc2c(c1)CCC(C)N2C(=O)C(=O)c1c[nH]c2ccccc12 (centres undefined) | inactive | 
12 | Cc1ccc(-c2nc(CS(=O)CC(=O)NCCCc3ccccc3)c(C)o2)cc1 (centres undefined) | inactive | 13.7%
13 | CN(C)S(=O)(=O)c1ccc(C(=O)Oc2coc(CSc3ncccn3)cc2=O)cc1 | inactive | 6.85%
14 | COc1ccc2c(c1)[nH]c1c(=O)n(N)cnc12 | inactive | 6.47%
15 | CCOC(=O)c1csc(NC(=O)c2cccs2)n1 | 20.6 µM (active) | -11.6%
16 | Cc1cccc(NC(=O)/C=C/c2ccc([N+](=O)[O-])s2)c1 | 20.6 µM (active) | -28.2%
17 | CC(=O)NNc1[nH]c2c(c(=O)c1[N+](=O)[O-])c(=O)n(C)c(=O)n2C | inactive | -5.05%
18 | Cc1ccc(S(=O)(=O)N2CCC(C(=O)Nc3ccccc3N3CCCC3)CC2)cc1 | inactive | 
19 | CCN(C(=O)CN1CCN(c2ccccc2)CC1)c1c(N)n(Cc2ccccc2)c(=O)[nH]c1=O | 13 µM (active) | -21.7%
20 | COc1ccc(C2CCCN2C(=O)Nc2ccc(Cl)cc2)cc1OC (centres undefined) | inactive | -6.06%
21 | Cc1cc(C)n(CCCN2C(=O)c3cccc4cccc(c34)C2=O)n1 | inactive | 
22 | CCCCCCCC(=O)N/N=C/c1ccc([N+](=O)[O-])o1 | inactive | -5.79%
23 | CC(=O)N1CC2(NC(=O)c3ccccc3N2)c2ccccc21 (centres undefined) | inactive | 1.06%
24 | Cc1ccc(-c2nnc(N3CCCCC3)c3ccccc23)cc1 | inactive | -9.5%
25 | CCN1CCN(S(=O)(=O)c2ccc(Cl)c(C(=O)N(C)C(c3ccccc3)c3ccccc3)c2)CC1 | inactive | 
26 | CC(CC(=O)O)CC1=NS(=O)(=O)c2ccccc2N1 (centres undefined) | 13 µM (active) | -6.45%
27 | CN(C(=O)CSc1nc2ccccc2[nH]1)C1CCS(=O)(=O)C1 (centres undefined) | inactive | -2.26%
